Screens (PubChem BioAssay)
D1 agonist: human D1 receptor agonism | AID 504660 | 360,000 tested, 1% active | HEK293 T-REx D1 cells, calcium flux, agonist mode | activation, % at 2 µM | P21728
Target sequence (P21728 whole entry, looked up): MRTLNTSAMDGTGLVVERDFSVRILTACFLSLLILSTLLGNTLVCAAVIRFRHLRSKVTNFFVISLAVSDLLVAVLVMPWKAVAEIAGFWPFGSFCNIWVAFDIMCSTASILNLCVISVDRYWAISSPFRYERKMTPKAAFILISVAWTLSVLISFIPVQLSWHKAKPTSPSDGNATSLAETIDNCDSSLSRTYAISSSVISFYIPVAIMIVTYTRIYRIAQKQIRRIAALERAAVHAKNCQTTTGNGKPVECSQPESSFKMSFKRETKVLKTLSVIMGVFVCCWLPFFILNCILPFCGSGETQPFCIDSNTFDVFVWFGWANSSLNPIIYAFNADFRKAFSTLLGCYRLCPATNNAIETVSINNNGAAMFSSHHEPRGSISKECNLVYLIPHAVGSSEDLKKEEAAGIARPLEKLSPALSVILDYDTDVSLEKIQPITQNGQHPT
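Inducible HEK293 T-REx D1 cells, force-coupled to calcium signalling, were plated at 4000 cells/well with tetracycline and held overnight at 30 C. After no-wash calcium dye loading, compound-evoked calcium rise over 180 s flagged agonists.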
TRHR PAM: TRH receptor (human) allosteric enhancement. TRHR cells, fluo-8 calcium fluorescence, EC20 TRH enhancement. P34981. 360,000 tested, 0.66% active. AID 493056. enhancement, % at 2 µM; in the data active = enhancement above about 30%
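Enhancer read-out: after compound pinning and an initial kinetic agonist-mode read, an EC20 of TRH (10 nM final) was injected and fluo-8 calcium signal (Ex 480/Em 530) followed at 1 s/cycle for 100 cycles in TRHR-expressing cells.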
Epigenetic derep: regulators of epigenetic silencing causing reporter derepression in mouse cells; 280,000 tested, 0.2% active; AID 1865; Potency, µM (top dose mostly 53.9 µM), usual class: activators; murine LDR cells, GFP reporter derepression, 30 h; active = well fitted activation curve with a large enough effect; note: nearly all actives have a fitted effect of over 60% in size
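Murine LDR cells bearing a silenced CMV-driven GFP reporter were exposed to compound for 30 h at 37 C. After PBS washes, GFP-positive cells (20-120 um objects) counted by laser-scanning microplate cytometry.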
TRHR agonist: agonists of human TRH receptor. P34981. TRHR cells, calcium flux fluo-8, FDSS agonist mode. activation, % at 2 µM. 360,000 tested, 0.18% active. AID 493084
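Agonist-mode FDSS calcium read (Ex 480/Em 530, 1 s cycles) in 1536-well TRHR cells with fluo-8 dye, after 10-cycle baseline and 23 nL compound addition; TRH at EC20 (10 nM final) added afterwards for the enhancer phase.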
D1 PAM: enhances dopamine response at the human D1 receptor; P21728; HEK293 TREx D1 cells, calcium flux, dopamine EC20 potentiation; potentiation, % at 10 µM; 360,000 tested, 0.036% active; in the data active = potentiation above about 30%
D1 antagonist: antagonists of human D1 dopamine receptor | P21728 | HEK293 TREx D1 cells, calcium flux, dopamine EC80; hits give low values | activity change, negative = inhibition, % at 10 µM | 360,000 tested, 3.2% active | AID 504652; in the data active = activity change below about -30%
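Tetracycline-induced HEK293 Trex D1 cells, force-coupled to calcium, dye-loaded; compounds added and read 180 s, then EC80 dopamine added and calcium flux tracked kinetically another 180 s.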
Large screens that a line does not name were inactive. Only some compounds are listed: those with a hit (about 4.6% of all), similar ones and a draw of the others. Cut-off read from the data, not from the text of the source, unless noted: active = activation above about 30%; inactive = the rest.

COc1ccc(-n2ccn(Cc3ccc(C)cc3)c(=O)c2=O)cc1OC	none
Cc1ccc(Cn2c(=O)n(Cc3ccccc3)c(=O)c3oc4ccccc4c32)cc1	TRHR PAM 36
C/C(=C\COc1cc(=O)[nH]c2ccccc12)CCC(O)C(C)(C)O (centres undefined)	TRHR PAM 32.1
CCCCOP(=O)(OCCCC)C(O)c1ccc(N(C)C)cc1 (centres undefined)	D1 antagonist -37.2
CCOc1cccc(CN(CC)CC2CCCN(CCc3cccc(OC)c3)C2)c1O (centres undefined)	TRHR PAM 34.0 (no result: Epigenetic derep)
COc1ccc(NC(=O)C2Cc3ccccc3CN2S(=O)(=O)c2ccccc2)cc1OC (centres undefined)	D1 antagonist -59
CCCCNC(=S)Nc1ccc(Oc2ccccc2)cc1	none
C/C(=N\NC(=O)CSc1nc2ccccc2o1)c1cccc(O)c1	D1 antagonist -35
Cc1nc(SCC(=O)Nc2nc3ccccc3s2)c(C#N)c(C)c1C	none
Cc1cc(C)c(NC(=O)C2CCCN2CCO)c(C)c1 (centres undefined)	none
O=C(NCc1ccc2c(c1)OCO2)c1nnc(Cc2ccc(F)cc2)o1	D1 antagonist -56
CC(C)C[C@@H](CC(=O)N[C@@H](CCC(=O)O)CC(=O)O)NC(=O)[C@@H]1CCCC[C@H]1NC(=O)C[C@H](CCCN)NC(=O)C[C@H](Cc1c[nH]c2ccccc12)NC(=O)[C@@H]1CCCC[C@H]1N	none (no result: D1 agonist, TRHR PAM, TRHR agonist, D1 PAM, D1 antagonist)
Nc1sc(-c2ccccc2)n[n+]1Cc1cccc2cccnc12	D1 antagonist -43
COc1ccc(N2CCN(CC(O)COc3ccc(F)cc3)CC2)cc1 (centres undefined)	D1 antagonist -65.6 (no result: Epigenetic derep)
CC(=O)Nc1ccc(S(=O)(=O)Nc2ccc(-c3cn4c(C)csc4n3)cc2)cc1	none
O=C(CN1C(=O)C2C3C=CC(C4CC34)C2C1=O)NCc1ccco1 (centres undefined)	none
Clc1ccc(CNc2ccc(CNc3ncn[nH]3)cc2)c(Cl)c1	D1 antagonist -46
N#CN1CCC(NS(=O)(=O)c2cccc(C(F)(F)F)c2)CC1	none (no result: Epigenetic derep)
COc1cccc(OC)c1OCC(O)CN1CCN(c2ccccc2F)CC1 (centres undefined)	none (no result: Epigenetic derep)
C=CCc1ccc(OCC(O)CN2CCCCC2)c(OC)c1 (centres undefined)	none
CCOc1ccccc1C(=O)Nc1cccc2ccc(C)nc12	none
COC(=O)c1c(/N=C/N(C)C)sc2c1CCN(c1ncc(C(F)(F)F)cc1Cl)C2	D1 antagonist -30.8
CCC(=O)Nc1ccc(Br)c(Cl)c1	none
CC1=C(C(=O)OCC2CCCCC2)C(c2ccc(Cl)cc2)CC(=O)N1 (centres undefined)	none
CCOc1ccccc1N(C)C(=O)Cn1cnc2onc(-c3ccc(F)cc3)c2c1=O	D1 antagonist -31
CN(C(=O)CSc1nc2ccccc2[nH]1)c1ccc(F)cc1	D1 antagonist -38
COc1ccc(C(CCN2CCCCC2)c2c(OC)cc(OC)c3c(-c4ccccc4)cc(=O)oc23)cc1 (centres undefined)	D1 agonist 55, D1 antagonist -43
O=C1CSC(=S)N1c1cccc(O)c1	none (no result: Epigenetic derep)
CCOc1ccc(C2=NNC(c3cccs3)=Nc3ccc(OC)cc32)cc1	D1 antagonist -38
CC(C)CCNC(=O)Cn1nc(N2CCN(c3ccccc3)CC2)ccc1=O	none
O=[N+]([O-])c1ccc(Oc2ccc(S(=O)(=O)N3CCOCC3)cc2)cc1	D1 antagonist -42 (no result: Epigenetic derep, D1 PAM)
Cc1cc(=O)n(CC(=O)Nc2ccc(Cl)c(Cl)c2)c(-n2nc(C)cc2C)n1	none (no result: D1 antagonist)
COc1ccc(-n2ccnc2SCC(=O)Nc2nnc(C)s2)cc1	none
Cc1cc2nn(-c3ccc(F)cc3)nc2cc1NC(=O)c1cccc([N+](=O)[O-])c1C	none
Cc1cc(OCC(=O)Nc2ccc(N3CCN(C)CC3)cc2)ccc1Cl	D1 antagonist -83 (no result: Epigenetic derep)
COc1ccccc1CN1C2CCCC1CC(NC(=O)/C=C/c1ccccc1)C2 (centres undefined)	TRHR PAM 32
Cc1ccc(CCNC(=O)Cn2nc(-c3ccc(C)cc3)ccc2=O)cc1	none
COc1ccc(NC(=O)N(CCC(C)C)C(C)c2cccs2)c(OC)c1 (centres undefined)	none
O=S(=O)(c1ccc(S(=O)(=O)N2CCCC2)cc1)N1CCCCCC1	D1 antagonist -39.1
COc1ccc(Nc2c3c(nc4ccc(NC(=O)/C=C/c5cccc(OC)c5OC)cc24)CCCC3)cc1OC	none
CCOc1ccc(S(=O)(=O)NCc2cccs2)cc1C(C)C	none (no result: Epigenetic derep)
CCCCN(CC)C(=O)C1CCCN(c2ncnc3c2nc2n3CCCCC2)C1 (centres undefined)	none
CCOc1ccccc1CNc1ncnc2onc(-c3ccc(F)cc3)c12	none
Cc1cn2c(=O)cc(COC(=O)COc3ccc(C)c(C)c3)nc2s1	D1 antagonist -38
CC1CCn2c(nc3cc(C(=O)NCCc4ccccc4)ccc32)C1 (centres undefined)	none
Cc1ccc(NC(=O)CSc2nc3n[nH]c(C)c3c(=N)n2-c2cccc(C)c2)cc1	none
COc1ccc(S(N)(=O)=O)cc1C(=O)NCCCN1CCN(c2cccc(Cl)c2)CC1	D1 antagonist -51
COc1ccccc1N1CCN(C(c2cccs2)c2nnnn2C2CCCC2)CC1 (centres undefined)	D1 antagonist -35
COc1ccc(C2C=C(c3ccc(F)cc3)Nc3nc(-c4ccc(Cl)cc4)nn32)cc1 (centres undefined)	D1 agonist 38
c1ccc(COc2ccc(OCCCN3CCCCC3)cc2)cc1	none
OCCN(CCO)CC(O)COc1ccc(Br)cc1 (centres undefined)	none
COc1ccc(CN2CC(=O)N(c3ccc(C)c(C)c3)C2=S)cc1OC	D1 antagonist -36
C[C@H](N)CCCP(=O)(O)O	none (no result: D1 agonist, TRHR PAM, TRHR agonist, D1 PAM, D1 antagonist)
CNC(=O)C1CC(=O)N(CCc2ccc(OC)cc2)C(=Nc2ccc(OC)cc2)S1 (centres undefined)	none
COc1ccc2c(c1OC)C(=O)N1c3ccccc3SC21 (centres undefined)	TRHR PAM 39.5
Cc1ccc(O)c(NC(=O)COCc2cc(-c3ccco3)on2)c1	none
Brc1ccc(-c2noc(COc3ccc4ccccc4c3)n2)o1	D1 antagonist -52
CC(C)n1cc(CN2CCC(C(=O)Nc3ccc(Oc4ccccc4F)cc3)CC2)cn1	D1 agonist 105, D1 antagonist -62 (no result: Epigenetic derep)
